Compound activity from PubChem BioAssay.
The list is not random: actives were taken first. Their share in the collection is about 1.5%.
RecA intein inh = blocks M. tuberculosis RecA intein splicing. P9WHJ3. cell-free RecA intein splicing, fluorescence. inhibition, % (no concentration beside the values). 290,000 compounds, 0.75% hits. AID 2221; in the data active = inhibition above about 30%;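 note: 0% = vehicle wells and 100% = reference inhibitor control wells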
Target sequence (P9WHJ3 whole entry, looked up): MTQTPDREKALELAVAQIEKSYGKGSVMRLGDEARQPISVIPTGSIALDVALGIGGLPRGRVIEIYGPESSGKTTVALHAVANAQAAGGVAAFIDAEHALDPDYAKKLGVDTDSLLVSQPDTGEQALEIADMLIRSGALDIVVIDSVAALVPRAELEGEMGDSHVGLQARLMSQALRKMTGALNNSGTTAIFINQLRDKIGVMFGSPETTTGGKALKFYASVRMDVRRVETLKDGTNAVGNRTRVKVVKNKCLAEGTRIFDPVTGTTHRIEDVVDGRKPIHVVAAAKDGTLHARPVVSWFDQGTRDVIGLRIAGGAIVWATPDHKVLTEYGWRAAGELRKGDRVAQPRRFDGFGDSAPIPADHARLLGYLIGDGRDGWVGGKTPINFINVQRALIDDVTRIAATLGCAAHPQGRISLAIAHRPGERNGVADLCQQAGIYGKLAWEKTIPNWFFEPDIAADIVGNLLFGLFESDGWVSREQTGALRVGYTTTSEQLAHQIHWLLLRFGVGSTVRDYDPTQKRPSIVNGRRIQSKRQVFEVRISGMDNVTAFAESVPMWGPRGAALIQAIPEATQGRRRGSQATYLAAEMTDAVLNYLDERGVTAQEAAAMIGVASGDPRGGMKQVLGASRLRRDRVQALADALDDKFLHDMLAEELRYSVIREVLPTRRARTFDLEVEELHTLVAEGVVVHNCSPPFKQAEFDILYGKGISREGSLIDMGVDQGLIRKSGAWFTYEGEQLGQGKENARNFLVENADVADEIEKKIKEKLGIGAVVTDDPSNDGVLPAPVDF
SARS 3CLpro inh = SARS-CoV 3CLpro protease inhibition; recombinant SARS-CoV 3CLpro, quenched FRET peptide cleavage; AID 1706; inhibition, % at 6 µM; 290,000 compounds, 0.14% hits; in the data active = inhibition above about 12%
VHR inh abs = blocks human VHR1 dual specificity phosphatase; P51452; 290,000 compounds, 0.52% hits; inhibition, % at 13.3 µM; recombinant VHR phosphatase, pNPP absorbance; AID 1654; in the data active = inhibition above about 50%
CCHF vOTU inh-1 = blocks the CCHF virus ovarian tumor domain protease. inhibition, % at 11.5 µM. CCHFV vOTU protease, Pep-AMC fluorescence. 370,000 compounds, 0.55% hits; note: 0% = vehicle wells with enzyme and 100% = no enzyme wells
CCHF vOTU inh-2 = CCHFV vOTU protease inhibition, confirmation | shares compounds with CCHF vOTU inh-1 | Recombinant CCHFV vOTU, Pep-AMC fluorescence | inhibition, % at 11.5 µM | 1,900 compounds, 17% hits
* = called active by the depositor; . = not tested or not shown. Cut-off read from the data, not from the text of the source, unless noted: active = inhibition above about 30%; inactive = the rest.

SMILES	RecA intein inh	SARS 3CLpro inh	VHR inh abs	CCHF vOTU inh-1	CCHF vOTU inh-2
CCOC(=O)c1ccc(NC(=O)c2nc[nH]c2C(=O)N[C@@H](CC(C)C)C(=O)OC(C)(C)C)cc1	-1	.	-1	-3	.
COCCNC(=O)/C(C#N)=C/c1c(N2CCN(C)CC2)nc2ccccn2c1=O	-75	-1	.	-119	.
N#Cc1ccc(COC(=O)c2cnc(Cl)c(Cl)c2)cc1	1	1	-12	9	.
COC(=O)[C@@]12C[C@@H](CC(=O)NCc3ccc(OC)c(OC)c3)C(=O)N(CCc3ccc(OC)c(OC)c3)C1=CCC(C)(C)C2	.	.	.	31*	-11
O=C1C2CCCN2C(c2cccs2)N1c1ccc(Cl)cc1 (stereo not given)	-1	-6	-6	31*	-11
O=C(Nc1ccc(F)cc1)OCc1cn(Cc2cccc(F)c2F)nn1	.	.	.	-4	.
O=C(Nc1ccnn1C1CCN(C(=O)c2ccc(F)cc2)CC1)C1CCOC1 (stereo not given)	3	1	4	5	.
Cc1cc(/C=C(\C#N)C(=O)O)c(C)n1CC(C)C	.	4	22	3	.
COC(=O)C1CN(CC(C)C)CCS(=O)(=O)N1Cc1ccc(Cl)cc1 (stereo not given)	.	.	.	11	.
CC(=O)N1CCN(C(=O)OC2CC3CC2[C@H]2CCCCN2C3=O)CC1 (stereo not given in full)	.	.	.	6	.
C=CC[C@H](CC(=O)N(CCO)Cc1ccccc1)C(=O)N[C@H](COC(=O)[C@@H](CC=C)Cc1ccc(F)cc1)Cc1c[nH]c2ccccc12	.	.	.	31*	7
CC(C)CCNC(=O)C(=O)NCC1OCCCN1S(=O)(=O)c1cccs1 (stereo not given)	1	-1	14	0	.
Cc1cccc(NS(=O)(=O)c2ccc3[nH]c(=O)cc(C(=O)OC(C)C(=O)Nc4ccc([N+](=O)[O-])cc4)c3c2)c1 (stereo not given)	9	3	6	34*	-10
COc1ccc2c(n1)Sc1nc3ccccc3nc1N2	-4	-4	6	59*	-2
CCCCN(C(=O)CC1CCCCC1)c1c(N)n(CC(C)C)c(=O)[nH]c1=O	.	.	.	32*	-27
COc1ccc(OC)c(/C=N/Nc2nncn2/N=C/c2cc(OC)ccc2OC)c1	-8	2	-8	32*	-15
CCc1nnc(-n2nc(C)cc2-c2ccccc2)n1N	.	0	6	2	.
COc1ccc(CN2C[C@@H](CO)O[C@@H](n3cnc4c(N(C)C)ncnc43)C2)cc1	.	.	.	-3	.
CC1(NC(=S)NCCO)CCS(=O)(=O)C1 (stereo not given)	-2	2	8	9	.
COc1cccc(CNc2cccc3cccnc23)c1O	3	1	-6	9	.
CCOC(=O)C1(C)C=C(Nc2ccc(O)cc2)C(=O)N1c1ccc(O)cc1 (stereo not given)	-5	3	4	91*	-15
O=[N+]([O-])c1cccc(SSc2cccc([N+](=O)[O-])c2)c1	.	.	.	-2	.
COCCNC(=O)NC12CC3(C)CC(C)(CC(C)(C3)C1)C2	2	-1	2	35*	-4
CCCCc1cc(=O)oc2c(C)c(OCC(=O)N3CCCC3)ccc12	1	2	18	-13	.
CCOc1ccc(C(=O)C(C)OC(=O)Cn2c(C)csc2=O)cc1 (stereo not given)	-2	.	.	-5	.
SMILES	RecA intein inh	SARS 3CLpro inh	VHR inh abs	CCHF vOTU inh-1	CCHF vOTU inh-2
CSc1ccc(CN(C)C(=O)c2cc(=O)[nH]c3ccccc23)cc1	1	7	12	-2	.
CCC1=Nc2ccc(Br)cc2C(c2ccccc2)N1CC(=O)OC (stereo not given)	2	3	27	7	.
Cc1cc(Cl)ccc1NC(=O)CN(C)C1=NS(=O)(=O)c2ccccc21	.	.	.	5	.
CNc1ccc(Br)cc(C(=O)/C=C/c2ccc(OC)cc2)c1=O	0	0	-11	36*	-5
CCN(Cc1ccccc1)C(=O)C1CCCN(c2ncccn2)C1 (stereo not given)	.	.	.	-4	.
Cn1cccc1C(=O)C(=O)Nc1ccc(F)c(F)c1	-1	2	2	0	.
CC1CCN(c2ccc(/C=N\Nc3nncn3N)cc2[N+](=O)[O-])CC1	.	-3	7	88*	12
CN(C)c1ccc(C=c2c3ccccc3n3c2c2c([n+]3C)CCCC2)cc1	.	.	.	35*	-1
COc1ccc(OC)c(S(=O)(=O)Nc2cccc3c(O)cccc23)c1	-4	.	.	-7	.
O=C1CC(c2ccccc2)=NN1c1nc(-c2ccccc2)cs1	0	1	5	10	.
CC(=O)C1=C(c2ccccc2)NC(=O)NC1c1ccccc1OCC#N (stereo not given)	1	-8	4	7	.
CCOc1ccc(NC(=O)c2ccccc2NS(=O)(=O)c2ccc(F)cc2)c([N+](=O)[O-])c1	-3	8	7	30*	-4
CCc1nn(CC(=O)NCCCN(CC)Cc2ccccc2)c(=O)c2cc3sccc3n12	2	-3	25	35*	-10
Nc1cccc2nsnc12	10	-7	23	24	.
CC1=C(C(=O)N2CCOCC2)CC(CC(=O)NCCN2CCOCC2)C(=O)N1Cc1ccccc1 (stereo not given)	.	.	.	30*	-25
CCOc1ccc(CCNC(=O)c2ccc(C)c(S(=O)(=O)N3CCOCC3)c2)cc1OCC	.	.	.	2	.
CC(C)C[C@H](NC(=O)c1nc[nH]c1C(=O)NCC(=O)OCc1ccccc1)C(=O)OCc1ccccc1	5	2	24	27	.
CCOC(=O)CCCCCC(=O)Nc1ccc2c(c1)C(=O)N([C@H](C)CO)C[C@H](C)[C@@H](CN(C)C(=O)Nc1ccccc1)OCCCC[C@@H](C)O2	.	.	.	38*	-12
COc1ccc(C(=O)/C=C/c2ccc(OCc3ccccc3)cc2)cc1CSCC(=O)O	21	4	-7	36*	3
CCOC(=O)C1=C(C)OC(N)=C(C#N)C1c1c(C)nn(-c2ccccc2)c1Cl (stereo not given)	1	1	21	2	.
CN1C(C(=O)Nc2cccc(O)c2)=CC(c2cccs2)=NS1(=O)=O	2	3	6	33*	-7
CN(C)CCCN1c2ccc([N+](=O)[O-])cc2CCc2cc([N+](=O)[O-])ccc21	-2	.	.	35*	-4
CCc1nnc(N/N=C/c2c(C)[nH]c3ccccc23)n1N	-3	2	29	112*	-11
